High-throughput results: PubChem BioAssay, National Center for Advancing Translational Sciences (NCATS)
ELG1 repair inh = blocks ELG1-dependent DNA repair in HEK293T cells. HEK293T ELG1-luciferase reporter, luminescence, 16 h; DNA damage induced by 5-fluorouridine. Potency, µM (highest dose often 46.1 µM), usual class: inhibitors. 2.3% of 330,000 active. AID 504467; also: nearly all actives have a fitted effect of over 55% in size
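Reporter activity after DNA damage by 5-fluorouridine is monitored. Compound-treated cells incubate 16 hr at 37 °C, then ONE-Glo is added for 30 min before luminescence reading.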
TSHR antagonist = human thyrotropin receptor antagonism; TSHR-expressing cells, TSH-stimulated cAMP HTRF, 2 h; active compounds read low; activity change, negative = inhibition, % at 11.5 µM; 0.2% of 330,000 active;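 active = activity change below a set negative limit, meaning inhibition stronger than a set level, cut at about -70% in these data; inconclusive = activity change between two set negative limits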
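TSHR-expressing cells, 200/well, pre-treated with compound, then stimulated with EC80 TSH (4nM final) for 2 hours at 37 deg C. cAMP measured by competitive HTRF: anti-cAMP cryptate antibody in lysis buffer plus cAMP-d2, read after 30 minutes at room temperature.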
RORgamma inh = inhibitors of mouse ROR gamma transcriptional activity; Drosophila S2 Gal4-RORgamma UAS-luciferase reporter, 20 h; 5.4% of 310,000 active; Potency, µM (titrated, usually from 53.6 µM), usual class: inhibitors; also: nearly all actives have a fitted effect of over 60% in size
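Luciferase reporter read in Schneider cells carrying Gal4-RORγ (mouse) and UAS-Photinus luciferase; cells given compound 1 h before 700 uM copper sulfate induction, then incubated 20 h at ambient temperature.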
Coupling enz = inhibits coupling enzyme system, counter-screen for aldolase hits; coupling enzyme system counterscreen, AmpLite Red fluorescence; activity change, negative = inhibition, % at 58.2 µM, hits read low; 0.67% of 290,000 active; in the data active = activity change below about -30%
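Counterscreen of the coupled detection system alone, without aldolase: glyceraldehyde-3-phosphate coupling enzymes plus AmpLite Red readout. Compounds at 57.5 uM final, 10 min RT preincubation, 20 min RT reaction, fluorescence 525/598 nm.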
Gal4-VP16 FLuc = counter-screen for ROR gamma inhibitors: Gal4-VP16 reporter | Drosophila S2 Gal4-VP16 UAS-luciferase, luminescence, 20 h | Potency, µM (titrated, usually from 53.6 µM), usual class: inhibitors | 3.5% of 310,000 active;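 also: Gal4-VP16 expression switched on by copper sulfate through the metallothionein promoter; nearly all actives have a fitted effect of over 50% in size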
Numbers stand for hits; - = inactive; ? = inconclusive; . = no result given. Sampled rows, rich in hits. Any-hit rate of the full collection: about 8%. Unless noted, calls follow the shape of the dose curve; as a rule, active = well fitted curve in the direction sought with a large enough effect; inconclusive = small, poorly fitted or top-dose-only effect, or another doubt; inactive = no such curve, though single readings can be large; an effect the other way counts as inactive or inconclusive.

SMILES | ELG1 repair inh | TSHR antagonist | RORgamma inh | Coupling enz | Gal4-VP16 FLuc
COc1ccc([N+](=O)[O-])c(S(=O)(=O)c2ccccc2)n1 | ? | - | 2.5µM | - | 5µM
CC(C)n1cnnc1SCC(=O)Nc1cccnc1Cl | - | - | . | . | .
Cc1cccc(CN2CCc3c(OCC(=O)N4CCCc5ccccc54)cccc3C2=O)c1 | ? | - | ? | - | -
CC1CCCN(C(=O)c2ccc3c(=O)n(Cc4ccc5c(c4)OCO5)c(=S)[nH]c3c2)C1 (stereo unspecified) | ? | - | 7.9µM | - | ?
Cc1ccc(C(=O)C[n+]2ccc(Cc3ccccc3)cc2)cc1 | 7.3µM | - | - | - | -
CC(C)C(=O)Nc1ccc(N2CCCC2)cc1 | ? | - | - | -32 | -
O=C(COc1cccc(Cl)c1)N/N=C\c1cc2ccccc2nc1Cl | - | - | - | - | -
COc1cccc(C(CNC(=O)C(c2ccccc2)c2ccccc2)N(C)C)c1 (stereo unspecified) | - | - | - | - | -
Cc1nn(CCCC(=O)Nc2cc(Oc3ccccc3)cc([N+](=O)[O-])c2)c(C)c1[N+](=O)[O-] | ? | - | 2µM | - | ?
Cc1cccc(C)c1NC(=S)NCCc1ccc(O)c(O)c1 | ? | - | 7.9µM | - | ?
Cc1sc(NC(=O)c2cc(-c3ccccc3)nc3ccccc23)c(C(N)=O)c1C | 5.8µM | - | ? | - | -
Cc1c(-c2ccc(O)cc2)nn(-c2ccc(O)cc2)c1-c1ccc(OCCN2CCCCC2)cc1 | . | . | ? | - | -
COCCNC(=S)NNc1ccccc1[N+](=O)[O-] | - | - | ? | - | 11µM
Cc1ccc(S(=O)(=O)NCCNC(=O)CN2CCOCC2)cc1 | - | - | - | - | -
Cc1noc2ncnc(Sc3c(Cl)cccc3Cl)c12 | ? | - | - | - | 15.8µM
CN(C)CCNC(=S)Nc1cccc(Cl)c1 | - | - | - | . | -
COc1ccc(/C=C/C(=O)c2ccc(C)s2)cc1 | . | . | - | - | -
CC(=O)N1CCN(C(=S)c2ccc(N(C)C)cc2)CC1 | - | - | - | - | -
O=S(=O)(c1ccc2oc(=S)[nH]c2c1)N1CCCCC1 | - | - | - | - | -
NC(N)=NCCCCN=C(N)N | . | - | - | - | -
CCOc1ccc(N=Nc2ccc(O)c3ncccc23)cc1 | ? | - | 0.282µM | - | 0.398µM
CN(C)Cc1ccccc1-c1nc(NCc2cccs2)c2ccccc2n1 | . | . | - | - | -
O=C(C1CCN(c2ncnc3c2nc2n3CCCCC2)CC1)N1CCN(c2ccc(F)cc2)CC1 | 7.3µM | - | ? | - | -
Cc1ccc(NC(=S)NCCc2ccccc2)nc1 | ? | - | 0.5µM | - | 5µM
S=C(NCCc1ccc(Cl)cc1)NCc1ccccc1 | - | - | ? | - | ?
SMILES | ELG1 repair inh | TSHR antagonist | RORgamma inh | Coupling enz | Gal4-VP16 FLuc
CC1=CC(=O)C=C(C)C1=NOc1ccccc1[N+](=O)[O-] | ? | - | 10µM | -37 | ?
CCCC(C)C(=O)Nc1nc(C)c(-c2csc(Nc3ccc(Cl)cc3)n2)s1 (stereo unspecified) | ? | - | ? | - | 11µM
CN(CCOc1ccccc1)C(=O)C1CCC(=O)N(CCN2CCOCC2)C1 (stereo unspecified) | - | - | - | . | -
CC(C)NC(=O)N1CCCC2(CCN(C(=O)c3cc(C(F)(F)F)cc(C(F)(F)F)c3)CC2)C1 | . | . | - | - | -
C=CCSc1n[nH]c(-c2ccc(OCCC)cc2)n1 | ? | - | 10µM | - | ?
CCc1nc2c(c(=O)c3ccccc3n2C)c(=O)n1-c1ccc(F)cc1 | - | - | - | - | -
O=C(c1cc(C(F)(F)F)cc(C(F)(F)F)c1)N1CCC2(CC1)CCN(c1ccncc1)CC2 | . | . | - | - | -
COc1ccc(-c2cn(-c3ccc(Cl)cc3)c3[n+]2CCCCC3)cc1 | 11.6µM | - | - | - | ?
Cc1nn(Cc2ccc(C(=O)NC(C)(C)C)o2)c(C)c1Br | ? | - | ? | - | 10µM
COc1cccc2c(=O)c3cccc(N)c3[nH]c12 | - | - | - | -56.2 | -
